Source: PubChem BioAssay (National Center for Advancing Translational Sciences (NCATS))
A selection: hits, their analogues and other compounds. The true share with any hit is near 7.5%.
B2AR arrestin = agonists driving beta-arrestin recruitment to human beta2-adrenergic receptor. P07550. beta-arrestin recruitment to beta2AR, cell-based reporter. Potency, µM (series often up to 46.1 µM), for inactives: top-dose activation, most hits filed as activators. hit rate 0.02% among 330,000. AID 492947;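 also: potency is read from the fitted curve at half-maximal effect; 0% = DMSO controls and full agonism = EC100 isoproterenol or metaproterenol; nearly all actives have a fitted effect of over 65% in size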
TSHR antagonist = human thyrotropin receptor antagonism | hit rate 0.2% among 330,000 | TSHR-expressing cells, TSH-stimulated cAMP HTRF, 2 h; active compounds read low | P16473 | activity change, negative = inhibition, % at 11.5 µM;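 active = activity change below a set negative limit, meaning inhibition stronger than a set level, cut at about -70% in these data; inconclusive = activity change between two set negative limits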
Target sequence (P16473 whole entry, looked up): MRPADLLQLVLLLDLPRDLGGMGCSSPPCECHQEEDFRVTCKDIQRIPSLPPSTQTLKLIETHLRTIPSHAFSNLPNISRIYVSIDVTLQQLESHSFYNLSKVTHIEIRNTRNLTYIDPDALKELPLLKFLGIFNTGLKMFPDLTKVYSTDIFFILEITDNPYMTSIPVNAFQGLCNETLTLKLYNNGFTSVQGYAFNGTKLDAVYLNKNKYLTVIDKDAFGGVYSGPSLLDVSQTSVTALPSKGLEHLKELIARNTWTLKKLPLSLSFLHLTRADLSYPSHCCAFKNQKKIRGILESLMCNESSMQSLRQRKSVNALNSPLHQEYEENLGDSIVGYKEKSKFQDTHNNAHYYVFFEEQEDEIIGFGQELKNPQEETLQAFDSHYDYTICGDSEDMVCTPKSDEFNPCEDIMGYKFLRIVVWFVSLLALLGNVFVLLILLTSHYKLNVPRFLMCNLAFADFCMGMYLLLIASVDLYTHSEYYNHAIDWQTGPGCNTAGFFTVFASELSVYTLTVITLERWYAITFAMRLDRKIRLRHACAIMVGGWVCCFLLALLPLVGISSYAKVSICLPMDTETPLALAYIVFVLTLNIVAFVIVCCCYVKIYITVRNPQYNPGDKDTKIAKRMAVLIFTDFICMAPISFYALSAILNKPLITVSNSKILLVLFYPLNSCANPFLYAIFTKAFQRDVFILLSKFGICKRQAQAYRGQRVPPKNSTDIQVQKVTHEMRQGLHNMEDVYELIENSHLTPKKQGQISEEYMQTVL
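Antagonism was scored as loss of TSH-driven cAMP in TSHR cells, stimulated with 4nM TSH (EC80) for 2 hours at 37 deg C and detected by homogeneous HTRF competition immunoassay.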
Gal4-VP16 FLuc = Gal4-VP16 reporter inhibition counter-screen. AID 2546. Drosophila S2 Gal4-VP16 UAS-luciferase, luminescence, 20 h. Potency, µM (series often up to 53.6 µM), inactives show top-dose activity, negative = inhibition, usual class: inhibitors. hit rate 3.5% among 310,000;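 also: Gal4-VP16 expression switched on by copper sulfate through the metallothionein promoter; potency is read from the fitted curve at half-maximal effect; nearly all actives have a fitted effect of over 50% in size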
ELG1 repair inh = ELG1-dependent DNA repair inhibition; HEK293T ELG1-luciferase reporter, luminescence, 16 h; DNA damage induced by 5-fluorouridine; Potency, µM (titrated, usually from 46.1 µM), inactives show top-dose activity change, negative = inhibition, actives largely listed as inhibitors; hit rate 2.3% among 330,000; also: potency is read from the fitted curve at half-maximal effect; nearly all actives have a fitted effect of over 55% in size
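Overnight (16 hr) co-exposure of 2,000 cells/well to 5-fluorouridine and compound at 37 °C preceded detection. Luciferase was quantified via ONE-Glo luminescence; loss of signal denotes inhibition.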
RORgamma inh = blocks mouse ROR gamma transcriptional activity. AID 2551. Drosophila S2 Gal4-RORgamma UAS-luciferase reporter, 20 h. P51450. hit rate 5.4% among 310,000. Potency, µM (series often up to 53.6 µM), inactives show at the top dose activity change, negative = inhibition, usual class: inhibitors; also: potency is read from the fitted curve at half-maximal effect; nearly all actives have a fitted effect of over 60% in size
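Stable Schneider cell line, Gal4 DNA-binding domain fused to ROR gamma, UAS-luciferase. Cmpd 1 hr RT → CuSO4 700 uM final → 20 hr RT → luciferase reagent 10 min → luminescence.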
An asterisk follows results filed as active; ? = inconclusive; . = not tested or not shown; ! = repeats disagree; [ ] = remark or other dose. Unless noted, calls follow the shape of the dose curve; as a rule, active = well fitted curve in the direction sought with a large enough effect; inconclusive = small, poorly fitted or top-dose-only effect, or another doubt; inactive = no such curve, though single readings can be large; an effect the other way counts as inactive or inconclusive. Unless noted, % is scaled to controls: 0 for no effect and ±100 for the full control effect.

SMILES	B2AR arrestin	TSHR antagonist	Gal4-VP16 FLuc	ELG1 repair inh	RORgamma inh
Cc1ccc(-c2nnc3ccc(SCC(=O)N4CCCc5ccccc54)nn23)cc1	-1%	5	-13%	18µM*	-20%
CNC(=S)NNC(=O)c1sccc1OCc1ccc(Cl)cc1Cl	-1%	7	?	?	?
Cc1ccc(/C=N/n2c(-c3ccc(Cl)cc3)n[nH]c2=S)s1	1%	-8	-30%	?	1.4µM*
COc1ccc(Cc2nnc(NC(=O)CSc3ccc(Cl)cc3)s2)cc1OC	-1%	-9	?	?	13µM*
CC1CCCCC1NC(=O)CCCCCn1c(=S)[nH]c2ccsc2c1=O (centres undefined)	1%	-5	?	-6%	11µM*
CC(=O)N(C)c1ccc(N=NC2C(=O)N(C(N)=S)N=C2C)cc1 (centres undefined)	0%	-46	2µM*	?	1µM*
CC(C)CC(=O)NCc1ccc2[nH]c3c(c2c1)CCCC3	0%	10	-22%	-3%	45%
COc1ccc(C)cc1-n1c(-c2ccncc2)n[nH]c1=S	0%	3	-3%	17%	-14%
CCOc1ccc(S(=O)(=O)NC(C)(C)C)cc1-c1nc2c(C(C)(C)C)nn(C)c2c(=O)[nH]1	0%	0	-14%	12µM*	-18%[10 µM]
CCOc1ccc(NC(=S)NC(C)CCc2ccccc2)cc1 (centres undefined)	0%	-12	7.1µM*	?	2.5µM*
C[C@@H]1c2ccccc2CN1CC1=NCCN1	.	.	-5%	.	-33%
CCN(CC(=O)Nc1c(F)cccc1F)C(=O)c1cc(S(=O)(=O)N2CCOCC2)ccc1N1CCCC1	-1%	4	.	1%	.
C/C(=N\NC(=O)c1cccc(S(=O)(=O)N2CCOCC2)c1)c1cc2ccccc2o1	0%	-2	-15%	0%	-20%
O=C1/C(=C\c2ccccc2)SC(=S)N1CCC(=O)N1CCCCC1CCO (centres undefined)	0%	-8	1%	-3%	7%
O=[N+]([O-])c1cc(-c2nnc(Nc3ccccc3)c3ccccc23)ccc1N1CCOCC1	-1%	-5	-20%	18µM*	35%
COc1cccc(/C=N/NC(=O)C[n+]2ccccc2)c1O	-1%	-5	7%	?	-33%
Cc1cc(C)c(S(=O)(=O)Nc2cccc3cccnc23)c(C)c1	.	.	0.32µM*	.	0.089µM*
COc1ccc(-c2csc(NC(=S)NC(=O)c3ccc(S(=O)(=O)N(C)C)cc3)n2)cc1OC	0%	-16	?	-13%	2.8µM*
COc1ccccc1CC(=O)Nc1sc2c(c1C(N)=O)CCCC2	0%	5	-1%	-30%	12%
C/C(N)=C(/C#N)C(=O)CSc1nc2ccccc2c(=O)n1Cc1ccc(F)cc1	-1%	7	3.5µM*	?	2.8µM*
NC(=O)C1CCN(C(=O)NC(=O)c2ccccc2)CC1	0%	-3	.	1%	.
Cc1ccc(/C=N/NC(=O)c2cc(-c3ccc(C)o3)[nH]n2)cc1	-1%	-12	-4%	?	-15%
O=C(Cn1cnc2ccccc2c1=O)NC1CCS(=O)(=O)C1 (centres undefined)	0%	3	.	9%	.
OB(O)c1csc2ccccc12	.	.	-7%	.	6%
COc1cccc(N2CN(CCc3ccccc3)CNC2=S)c1	0%	0	?	0%	14µM*
SMILES	B2AR arrestin	TSHR antagonist	Gal4-VP16 FLuc	ELG1 repair inh	RORgamma inh
C=C(C)CNC(=S)N/N=C1\CCCCc2ccccc21	3%	-3	1.8µM*	-13%	1.4µM*
COc1ccc(C(Nc2cc(C)ccn2)c2ccc3ccc(C)nc3c2O)cc1 (centres undefined)	0%	-3	3.5µM*	?	2.5µM*
c1coc(CNc2nc3nonc3nc2NCc2ccco2)c1	?	0	13µM*	0%	0%
COC(=O)c1ccc(CSc2ccc3nnc(-c4ccc(F)cc4)n3n2)o1	-1%	-5	2%	-6%	-1%
CCC(C)c1ccc(NC(=S)NCCn2cc(Cl)cn2)cc1 (centres undefined)	-1%	-16	10µM*	-12%	3.2µM*
COc1ccc(-c2nc3ccccn3c2CN2CCN(c3ccccc3F)CC2)cc1	0%	0	-10%	?	-39%
Clc1cccc(Cl)c1C1Nc2cccc3cccc(c23)N1	?	-70*	4µM*	?	0.71µM*
